Measurements: PubChem BioAssay (NCATS)
Inconclusive results are not listed. Where a call stands in place of a potency, no number is given. Activity calls are given as the source filed them. Calls follow the shape of the dose curve; as a rule, active = well fitted curve in the direction sought with a large enough effect; inconclusive = small, poorly fitted or top-dose-only effect, or another doubt; inactive = no such curve, though single readings can be large; an effect the other way counts as inactive or inconclusive.

Assays:
[1] = qHTS of pediatric cancer cell lines to identify multiple opportunities for drug repurposing: Primary screen for Saos-2 cells (AID 1347097); also: nearly all actives have a fitted effect of over 40% in size; also: potency is read from the fitted curve at half-maximal effect
In short: (§1)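 Readout: CellTiter-Glo luminescence, 48 h treatment. Controls DMSO (neutral) and bortezomib 2.3 µM final (positive). Potency and efficacy taken from primary-screen concentration-response curves.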

[2] = qHTS of pediatric cancer cell lines to identify multiple opportunities for drug repurposing: Primary screen for NB1643 cells (AID 1347099); also: nearly all actives have a fitted effect of over 50% in size
In short: as §1

[3] = qHTS of pediatric cancer cell lines to identify multiple opportunities for drug repurposing: Primary screen for LAN-5 cells (AID 1347100)
In short: (§2)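 Cells (500-1,000/well) rested 5 h, then received compounds for 48 h; metabolically active cells were measured by CellTiter-Glo luminescence. Final concentrations spanned up to 46 µM (MIPE, 11-point) or 0.59 nM-46 µM (NPC, 8-point) in primary screens, 11-point in follow-ups.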

[4] = qHTS of pediatric cancer cell lines to identify multiple opportunities for drug repurposing: Primary screen for BT-12 cells (AID 1347101); also: nearly all actives have a fitted effect of over 25% in size; also: potency is read from the fitted curve at half-maximal effect
In short: as §2

[5] = qHTS of pediatric cancer cell lines to identify multiple opportunities for drug repurposing: Primary screen for Rh18 cells (AID 1347102); also: nearly all actives have a fitted effect of over 65% in size
In short: as §2

[6] = qHTS of pediatric cancer cell lines to identify multiple opportunities for drug repurposing: Primary screen for OHS-50 cells (AID 1347103); also: nearly all actives have a fitted effect of over 40% in size; also: potency is read from the fitted curve at half-maximal effect
In short: as §2

[7] = qHTS of pediatric cancer cell lines to identify multiple opportunities for drug repurposing: Primary screen for RD cells (AID 1347104); also: nearly all actives have a fitted effect of over 55% in size
In short: as §1

[8] = qHTS of pediatric cancer cell lines to identify multiple opportunities for drug repurposing: Primary screen for MG 63 (6-TG R) cells (AID 1347105); also: nearly all actives have a fitted effect of over 50% in size
In short: as §1

[9] = qHTS of pediatric cancer cell lines to identify multiple opportunities for drug repurposing: Primary screen for Rh30 cells (AID 1347107); also: series mostly up to about 46 µM; nearly all actives have a fitted effect of over 75% in size
In short: as §2

[10] = qHTS of pediatric cancer cell lines to identify multiple opportunities for drug repurposing: Primary screen for Rh41 cells (AID 1347108); also: nearly all actives have a fitted effect of over 70% in size; also: potency is read from the fitted curve at half-maximal effect
In short: as §1

[11] = qHTS of pediatric cancer cell lines to identify multiple opportunities for drug repurposing: Primary screen for control Hh wild type fibroblast cells (AID 1347106);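 also: series mostly up to about 46 µM; a drop in luminescence marks cytotoxicity and a rise apparent proliferation; nearly all actives have a fitted effect of over 55% in size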
In short: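 Cells (500-1,000/well) in growth media were settled 5 h at 37 degrees C, then given compounds for 48 h. Viability was read as CellTiter-Glo luminescence. Primary runs used MIPE at 11 points (0.78 nM-46 µM) and NPC at 8 points (0.59 nM-46 µM); follow-ups used 11 points.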

[12] = qHTS of pediatric cancer cell lines to identify multiple opportunities for drug repurposing: Primary screen for SK-N-SH cells (AID 1347098); also: nearly all actives have a fitted effect of over 65% in size; also: potency is read from the fitted curve at half-maximal effect
In short: as §2

[13] = qHTS of pediatric cancer cell lines to identify multiple opportunities for drug repurposing: Confirmatory screen for NB1643 cells (AID 1347109); also: nearly all actives have a fitted effect of over 45% in size
In short: as §2

[14] = qHTS of pediatric cancer cell lines to identify multiple opportunities for drug repurposing: Confirmatory screen for A673 cells (AID 1347110);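 also: cells exposed to compound for 48 h before the viability read; nearly all actives have a fitted effect of over 65% in size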
In short: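 A673 cells at 500-1,000 cells/well were dosed 5 h after plating, in dilution series up to 46 uM final; primary runs used 8 or 11 points and confirmatory runs used 11 points. Viability was read by CellTiter-Glo luminescence after 48 h, against DMSO and 2.3 uM bortezomib controls.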

[15] = qHTS of pediatric cancer cell lines to identify multiple opportunities for drug repurposing: Confirmatory screen for SK-N-MC cells (AID 1347111);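 also: potency is read from the fitted curve at half-maximal effect; cells exposed to compound for 48 h before the readout; nearly all actives have a fitted effect of over 70% in size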
In short: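 Seed 500-1,000 cells/well; rest 5 h at 37 degrees C. Pin-transfer compounds, 11-point titration. Incubate 48 h. Add CellTiter-Glo, 15 min RT, read luminescence.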

[16] = qHTS of pediatric cancer cell lines to identify multiple opportunities for drug repurposing: Confirmatory screen for BT-12 cells (AID 1347112); also: nearly all actives have a fitted effect of over 55% in size
In short: as §2

[17] = qHTS of pediatric cancer cell lines to identify multiple opportunities for drug repurposing: Confirmatory screen for LAN-5 cells (AID 1347113); also: nearly all actives have a fitted effect of over 65% in size
In short: as §2

[18] = qHTS of pediatric cancer cell lines to identify multiple opportunities for drug repurposing: Confirmatory screen for NB-EBc1 cells (AID 1347115);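 also: cells exposed to compound for 48 h before the viability read; nearly all actives have a fitted effect of over 45% in size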
In short: as §2

[19] = qHTS of pediatric cancer cell lines to identify multiple opportunities for drug repurposing: Confirmatory screen for BT-37 cells (AID 1347117);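 also: viability measured after 48 h of compound exposure; nearly all actives have a fitted effect of over 55% in size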
In short: as §2

| Compound | Potency [1] | Potency [2] | Potency [3] | Potency [4] | Potency [5] | Potency [6] | Potency [7] | Potency [8] | Potency [9] | Potency [10] | Potency [11] | Potency [12] | Potency [13] | Potency [14] | Potency [15] | Potency [16] | Potency [17] | Potency [18] | Potency [19] |
| --- | --- | --- | --- | --- | --- | --- | --- | --- | --- | --- | --- | --- | --- | --- | --- | --- | --- | --- | --- |
| COC(=O)c1cc(Cl)c(NC(C)=O)cc1OC | inactive | inactive | inactive | inactive | inactive | inactive | inactive | inactive | inactive | inactive | – | – | – | – | – | – | – | – | – |
| Cc1ccc(C(=O)C(=O)O)cc1C | inactive | inactive | inactive | inactive | inactive | inactive | inactive | inactive | inactive | inactive | inactive | – | – | – | – | – | – | – | – |
| O=C(CCCl)NCCc1ccccc1 | inactive | inactive | inactive | inactive | inactive | inactive | inactive | inactive | inactive | inactive | – | – | – | – | – | – | – | – | – |
| OCCc1ccccc1 | inactive | inactive | inactive | inactive | inactive | inactive | inactive | inactive | inactive | inactive | inactive | – | – | – | – | – | – | – | – |
| CCOC(=O)C(=O)CCc1ccccc1 | inactive | – | – | inactive | inactive | inactive | inactive | inactive | inactive | inactive | inactive | inactive | – | – | – | – | – | – | – |
| COC(=O)c1cc(Cl)ccc1NS(=O)(=O)C(F)(F)F | inactive | inactive | inactive | inactive | inactive | inactive | inactive | inactive | – | inactive | inactive | – | – | – | – | – | – | – | – |
| NC(=O)COCCN1CCN(C(c2ccccc2)c2ccc(Cl)cc2)CC1 (centres undefined) | inactive | inactive | inactive | inactive | inactive | inactive | inactive | inactive | inactive | inactive | inactive | – | – | – | – | – | – | – | – |
| COc1ccccc1OCC1CNC(=O)O1 (centres undefined) | inactive | – | inactive | inactive | – | inactive | inactive | inactive | inactive | inactive | inactive | inactive | – | – | – | – | – | – | – |
| CCO[C@H](Cc1ccc(OCCc2ccc(OS(C)(=O)=O)cc2)cc1)C(=O)O | inactive | inactive | inactive | inactive | inactive | inactive | inactive | inactive | inactive | inactive | inactive | – | – | – | – | – | – | – | – |
| O=C(OCC(COC(=O)c1cccnc1)(COC(=O)c1cccnc1)COC(=O)c1cccnc1)c1cccnc1 | inactive | inactive | inactive | inactive | inactive | inactive | inactive | inactive | inactive | inactive | inactive | – | – | – | – | – | – | – | – |
| C/C(=N/NC(=O)c1ccncc1)C(=O)O | inactive | inactive | inactive | inactive | inactive | inactive | inactive | inactive | inactive | – | inactive | – | – | – | – | – | – | – | – |
| Cc1cc(O)c2c(O)c3c(O)cccc3cc2c1 | inactive | inactive | inactive | inactive | inactive | inactive | inactive | inactive | inactive | inactive | inactive | – | – | – | – | – | – | – | – |
| OC1(c2ccccc2)CCNCC1 | inactive | – | inactive | inactive | – | – | inactive | inactive | inactive | inactive | inactive | inactive | – | – | – | – | – | – | – |
| O=C1[C@@H]2[C@H]3CC[C@H](C3)[C@@H]2C(=O)N1CCCCN1CCN(c2ncccn2)CC1 | inactive | inactive | inactive | inactive | inactive | inactive | inactive | inactive | inactive | inactive | inactive | – | – | – | – | – | – | – | – |
| CCOC(=O)C(=O)CCCCCCl | inactive | inactive | inactive | inactive | inactive | inactive | inactive | inactive | inactive | inactive | – | – | – | – | – | – | – | – | – |
| O=C(O)c1ccc(OCCN2CCCCC2)cc1 | inactive | inactive | inactive | inactive | inactive | inactive | inactive | inactive | inactive | inactive | inactive | – | – | – | – | – | – | – | – |
| CC(=O)O[C@@H]1C(=O)O[C@@H]2[C@H]1OC(=O)[C@@H]2OC(C)=O | inactive | – | – | inactive | inactive | – | inactive | – | inactive | inactive | – | inactive | inactive | inactive | 16.5 µM (active) | inactive | inactive | inactive | inactive |
| Nc1cccc2c(N)cccc12 | 27.3 µM (active) | – | inactive | – | – | – | – | inactive | – | 30.6 µM (active) | inactive | 28 µM (active) | – | – | – | – | – | – | – |
| C1N2CN3CN1CN(C2)C3 | inactive | inactive | inactive | inactive | inactive | inactive | inactive | inactive | inactive | inactive | inactive | – | – | – | – | – | – | – | – |
| O=C1NC2CCCCN2C12CCN(CCCN1c3ccccc3CCc3ccc(Cl)cc31)CC2 (centres undefined) | 23.7 µM (active) | – | – | 15.5 µM (active) | – | 27.6 µM (active) | – | – | inactive | – | inactive | 27.3 µM (active) | – | – | – | – | – | – | – |
